For eight compounds, Potency, caspase-3 activation and outcome results are on record in PubChem BioAssay (NCATS).

A short description of experiment [1]: Cell Viability - H-4-II-E (AID 543).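 Also: cells exposed to compound for 40 hours; % is scaled to controls: 0 for no effect and ±100 for the full control effect; nearly all actives have a fitted effect of over 35% in size.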 In outline:
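Rat hepatoma H-4-II-E cells, 1500 per well, treated 40 h at 37 °C in complete medium. Cellular ATP read by CellTiter-Glo luminescence; AC50 from Hill fits of concentration-response.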

Experiment [2] can be described thus: Cell Viability - Renal Proximal Tubule (AID 545).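 Also: cells exposed to compound for 40 hours; nearly all actives have a fitted effect of over 40% in size.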 An outline of the steps:
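Luminescent ATP signal (CellTiter-Glo) served as the viability read-out after 40 hr compound exposure of freshly isolated rat proximal tubule cells at 37 °C. Concentration-dependent ATP loss was fitted with the Hill equation to give AC50.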

Experiment [3] is described as follows: Cell Viability - Mesenchymal (AID 546).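 Also: cells exposed to compound for 40 hours before reading.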 An outline of the steps: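 Normal human renal glomerulus-derived kidney mesenchymal cells, 1000 per well in complete medium, were treated with compounds for 40 hr at 37 °C. Viability was read as intracellular ATP by CellTiter-Glo luminescence; AC50 values came from Hill-equation fits of qHTS concentration-response data.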

A short description of experiment [4]: Cellular Toxicity (caspase-3) HepG2 (AID 654).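 Also: cells exposed to compound for 16 hours before reading; 0% = DMSO alone and 100% = caspase signal from 100 µM tamoxifen.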 In outline:
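HepG2 cells (1500/well) were treated 16 h at 37 °C in complete medium, then caspase 3/7 activity was read by Caspase-Glo luminescence. Data were normalized to DMSO and 100 uM tamoxifen; AC50 came from Hill-equation fits of qHTS concentration-response.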

A short description of experiment [5]: Cellular Toxicity (caspase-3) Jurkat (AID 655).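 Also: cells exposed to compound for 16 h at 37 °C before reading.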 The conditions noted are these: Jurkat caspase-3 activation, luminescence; caspase-3 activation: at 92.2 µM (top of the series), DMSO = 0%, tamoxifen = 100%. An outline of the steps:
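5000 Jurkat cells/well; compound 16 hr, 37 °C; Caspase-Glo 3/7 added, 20 min RT; luminescence read. Norm: DMSO = 0%, tamoxifen 100 uM = 100%. AC50, Hill model.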

Experiment [6] in a line: Cellular Toxicity (caspase-3) HUV-EC-C (AID 656). In outline:
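qHTS; HUV-EC-C, 1000 cells/well; 5 hr settle, 16 hr cmpd, 37°C; Caspase-Glo 3/7, 20 min RT; luminescence. Norm: DMSO = 0%, tamoxifen 100 uM = 100%. Hill-fit AC50.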

A short description of experiment [7]: Cellular Toxicity (caspase-3) SHSY5Y (AID 657). An outline of the steps:
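qHTS, SH-SY5Y, 1500 cells/well, 5 h pre-incubation 37 °C; compound 16 h 37 °C; Caspase-Glo 3/7 1 h RT; luminescence. Norm.: DMSO = 0, 10 uM staurosporine = 100%. Hill fit → AC50.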

Experiment [8] in a line: Cellular Toxicity (caspase-3) BJ (AID 658).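 Also: 0% = DMSO basal and 100% = 10 µM staurosporine.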 An outline of the steps:
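Luminescent aminoluciferin-substrate cleavage reports caspase 3/7 activity in normal human BJ fibroblasts after 16 hr compound exposure at 37 °C. Normalized to DMSO (basal) and 10 uM staurosporine (100%); AC50 from Hill fit of concentration-response.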

Experiment [9] in a line: Cellular Toxicity (caspase-3) MRC-5 (AID 659).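 Also: 0% = DMSO basal and 100% = 10 µM staurosporine.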 An outline of the steps: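 Luminescence from caspase-cleaved aminoluciferin substrate (Caspase-Glo 3/7, 1 hr RT) reports caspase 3/7 activity in MRC-5 lung fibroblasts after 16 hr compound exposure. Normalized to DMSO basal and 10 uM staurosporine as 100%; AC50 from Hill fits.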
Experiment [10] in a line: Cellular Toxicity (caspase-3) Mesangial (AID 660).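 Also: cells exposed to compound for 16 h before the caspase read.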 The settings on record: mesangial cells, normalized: DMSO 0%, 100 µM tamoxifen 100%; at 91.7 µM (top of the series). An outline of the steps: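 Human renal glomerular mesangial cells, 1000/well, 5 h at 37 C before 16 h compound treatment. Caspase-Glo 3/7 luminescence after 20 min; normalized to DMSO and 100 uM tamoxifen, AC50 from Hill fit.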

Experiment [11] can be described thus: Cellular Toxicity (caspase-3) SK-N-SH (AID 661).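 Also: 0% = DMSO basal and 100% = 10 µM staurosporine.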 An outline of the steps:
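Human SK-N-SH neuroblastoma cells, 1500/well, were exposed to compounds for 16 hours at 37 °C. Caspase-Glo 3/7 luminescence was normalized to DMSO (basal) and 10 uM staurosporine (100%), and AC50 came from a Hill fit.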

Experiment [12] is described as follows: Cellular Toxicity (caspase-3) H-4-II-E (AID 663).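 Also: cells exposed to compound for 16 hr before readout.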 The conditions noted are these: H-4-II-E rat hepatoma, scaled: DMSO 0%, 100 µM tamoxifen 100%; at 92.2 µM (top of the series). An outline of the steps: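 Luminescence from caspase-cleaved aminoluciferin substrate, read 20 min after reagent addition, reports caspase 3/7 activation in rat H-4-II-E cells after 16 hr compound exposure. Normalized to DMSO (basal) and 100 uM tamoxifen (100%); AC50 from Hill fits.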

The nature of experiment [13]: Cellular Toxicity (caspase-3) Hek293 (AID 664).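 Also: cells exposed to compound for 16 h at 37 °C before readout.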 The conditions noted are these: HEK293 caspase-3 activation, DMSO = 0%, 100 µM tamoxifen = 100%; at 92.2 µM (top of the series). An outline of the steps: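 HEK293 cells in complete medium treated 16 h at 37 °C, then Caspase-Glo 3/7 luminescence read after 20 min at room temperature. Normalized to DMSO and 100 uM tamoxifen; AC50 from Hill fit of concentration-response.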

Experiment [14] can be described thus: Cellular Toxicity (caspase-3) N2a (AID 665).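 Also: compound exposure lasted 16 h at 37 °C before readout.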 An outline of the steps:
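Mouse N2a neuroblastoma cells, 1500 per well, treated 16 h at 37 °C in complete medium; caspase-3/7 activity by Caspase-Glo luminescence after 1 h. Normalized to DMSO and 10 uM staurosporine; AC50 from Hill fits.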

Experiment [15] is described as follows: Cellular Toxicity (caspase-3) NIH 3T3 (AID 666). An outline of the steps:
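Mouse NIH 3T3 fibroblasts (1000/well) treated 16 h at 37 C; caspase-3/7 activity measured by Caspase-Glo 3/7 luminescence after 20 min. Normalized to DMSO and 100 uM tamoxifen; AC50 from Hill fits.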

Experiment [16] is described as follows: Cellular Toxicity (caspase-3) Renal Proximal Tubule (AID 667).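 Also: cells exposed to compound for 16 hours at 37 °C before detection; 0% = DMSO basal and 100% = 10 µM staurosporine.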 The settings on record: Potency: caspase-3 activation. An outline of the steps: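 AC50 derived by standard Hill fit of concentration-response data, normalized between DMSO basal and 10 uM staurosporine as 100% stimulation. Cells: primary rat kidney proximal tubule, 16 h treatment at 37 °C.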
For experiment [17], the target named is Cytochrome P450 3A4 (Homo sapiens) (UniProt P08684). The experiment is described as follows: qHTS Assay for Activators of Cytochrome P450 3A4 (AID 885). Also: nearly all actives have a fitted effect of over 65% in size. An outline of the steps:
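Signal was normalized against complete inhibition by 57 uM ketoconazole. The reaction used 20nM CYP3A4 with 25uM Luciferin-PPXE, 10-min compound preincubation and a 60-min NADPH-supported step at RT.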

The nature of experiment [18]: Cell Viability - LYMP2-001 (AID 921).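 Also: cells exposed to compound for 24 h at 37 °C; nearly all actives have a fitted effect of over 70% in size.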 Also: potency is read from the fitted curve at half-maximal effect. An outline of the steps:
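Steps: seed 2500 lymphoblastoid cells/well; 5 hr, 37 C; add compound; 24 hr, 37 C; CellTiter-Glo reagent, 30 min room temperature; read luminescence. Concentration-response modeled by Hill equation for AC50.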

For experiment [19], the target named is Cytochrome P450 3A4 (Homo sapiens) (UniProt P08684). The experiment is described as follows: qHTS Assay for Inhibitors and Substrates of Cytochrome P450 3A4 (AID 884). Also: % is scaled to controls: 0 for no effect and ±100 for the full control effect; nearly all actives have a fitted effect of over 50% in size. In outline:
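20 nM human CYP3A4 with 25 uM Luciferin-PPXE (at KM) in 200 mM KPO4, preincubated 10 min with compound; NADPH regeneration started a 60 min RT reaction. Luciferin detected by luminescence, normalized to 57 uM ketoconazole as full inhibition.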

A number with no mark means an inactive call. Inconclusive results are not listed. Active and inactive are the calls of the source. Calls follow the shape of the dose curve; as a rule, active = well fitted curve in the direction sought with a large enough effect; inconclusive = small, poorly fitted or top-dose-only effect, or another doubt; inactive = no such curve, though single readings can be large; an effect the other way counts as inactive or inconclusive.

Sequence of Cytochrome P450 3A4 (Homo sapiens) (P08684 whole entry, looked up): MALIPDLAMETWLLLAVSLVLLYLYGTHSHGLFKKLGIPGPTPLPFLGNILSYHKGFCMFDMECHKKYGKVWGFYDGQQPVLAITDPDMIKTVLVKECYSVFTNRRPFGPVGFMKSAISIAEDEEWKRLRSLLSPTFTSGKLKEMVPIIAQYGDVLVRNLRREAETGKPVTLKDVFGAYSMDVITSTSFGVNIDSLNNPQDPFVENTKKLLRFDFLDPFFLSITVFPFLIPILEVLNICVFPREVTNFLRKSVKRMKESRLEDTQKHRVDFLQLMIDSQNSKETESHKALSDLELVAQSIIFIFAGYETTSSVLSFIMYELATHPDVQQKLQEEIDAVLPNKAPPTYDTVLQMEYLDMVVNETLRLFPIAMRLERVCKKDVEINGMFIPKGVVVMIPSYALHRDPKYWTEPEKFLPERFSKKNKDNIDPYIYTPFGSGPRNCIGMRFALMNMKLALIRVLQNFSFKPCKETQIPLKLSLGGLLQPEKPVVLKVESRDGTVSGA

On to `Nc1cc(Cl)c(N)c(Cl)c1`, for which the Potency entry in experiment [1], in [2], in experiment [3], in [4], in [16] and in experiment [18] was “inactive” throughout. Besides, the caspase-3 activation in [5] is 3.71%; in experiment [10] it was -0.0656%; in experiment [12] it was 1.21%; in experiment [13], -2.67%. Moreover, the result in [6], in experiment [7], in [8], in experiment [9], in [11] and in experiment [14] was inactive. The call in experiment [15] and in [17] was inactive.
On to `CN(C)CCCCl`, for which the Potency result in experiment [1], in [2], in experiment [4], in experiment [16], in experiment [19] and in [18] was “inactive” each time. The caspase-3 activation in [5] is 1.76%; in experiment [10] it was -0.558%; in experiment [12], 0.431%; in experiment [13] it was -0.527%. Besides, the compound was called inactive in [6], in experiment [7], in experiment [8], in [9], in [11] and in [14]. Also, in [15], the compound was classed as inactive.
Take `O=C1OC(=O)c2c(Cl)c(Cl)c(Cl)c(Cl)c21`: the Potency entry in experiment [1], in [2], in experiment [3], in [4], in experiment [16] and in experiment [19] was “inactive” each time. Also, the Potency entry in [18] is “inactive”. Also, the caspase-3 activation in experiment [5] is 0.457%; in [10], -0.0678%; in experiment [12], -0.63%; in experiment [13], 1.4%. Also, the compound was called inactive in [6], in [7], in experiment [8], in [9], in [11] and in experiment [14]. Besides, the compound was called inactive in [15].
For the compound `CCCCC/C=C/C=C/C=O`, the Potency result in experiment [1], in experiment [2], in [3], in experiment [16] and in experiment [19] was “inactive” in each case. Moreover, the outcome in experiment [7], in experiment [8], in [9], in experiment [11], in experiment [14] and in experiment [15] was inactive. Besides, the caspase-3 activation in [10] was 0.621%; in experiment [13] it was 163% (active). The Potency in experiment [18] was 50.1 µM (active).
In the case of `Cc1cc(C)cc(N)c1`, the Potency result in experiment [1], in experiment [2], in [3], in experiment [4], in experiment [16] and in [19] was “inactive” in each case. Also, the Potency entry in experiment [18] was “inactive”. For the same compound, the caspase-3 activation was 0.537% in experiment [5], -0.679% in [10], -0.0763% in experiment [12] and -0.185% in [13]. Further, the call in experiment [6], in experiment [7], in experiment [8], in experiment [9], in experiment [11] and in [14] was inactive. The compound was classed as inactive in experiment [15].
For the compound `CC(=O)c1ccccn1`, the Potency entry in experiment [1], in experiment [2], in experiment [4], in experiment [16], in [19] and in experiment [18] was “inactive” throughout. Also, the caspase-3 activation in [5] was 12.2%; in [10], 0.864%; in experiment [12], 1.68%; in experiment [13] it was 0.0845%. Besides, the compound was called inactive in [6], in [7], in experiment [8], in experiment [9], in experiment [14] and in experiment [15].
In the case of `CC(C)(C)OC=O`, the Potency entry in experiment [1], in experiment [2], in experiment [3], in experiment [4], in experiment [16] and in [19] was “inactive” each time. Further, the outcome in [6], in experiment [7], in [8], in experiment [11], in [14] and in experiment [15] was inactive. For the same compound, the values for the caspase-3 activation in [12] and in experiment [13] were 0.183% and -1.63%, respectively.
`CC(C)N=C=NC(C)C`: the Potency result in experiment [1], in [2], in [3], in experiment [4], in [16] and in [19] was “inactive” throughout. The Potency result in experiment [18] is “inactive”. Further, the caspase-3 activation in experiment [5] is 2.33%; in experiment [10], -0.478%; in experiment [12], 2.29%; in [13], -0.83%. Moreover, the compound was classed as inactive in experiment [6], in [7], in [8], in experiment [14] and in experiment [15].
